Assay results taken from the supplement of paper PMC9177965.
“And” between values parts separate entries of the source, which are not always exact repeats. Equal entries are not always repeated.

test system: HT29 RNF43 G659fs (RNF43 659mut, CRISPR-edited); experiment: cell viability activity relative to DMSO (negative = inhibition); higher = more viable cells (less growth inhibition); details: 5 µM; 96 h
Description: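 Broad Repurposing Library primary screen at a single dose of 5 uM. HT29 sg-Ctrl and HT29 RNF43 G659fs CRISPR-edited isogenic cells were seeded at 2500 cells/well in 384-well plates in duplicate and treated for 96 h. Viability was read by CellTiter-Glo and reported as % activity relative to DMSO, with MG132 as the positive control (negative = growth inhibition).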

Row | Compound | cell viability activity
1 | CC(C)C[C@H](NC(=O)[C@H](CCc1ccccc1)NC(=O)CN1CCOCC1)C(=O)N[C@@H](Cc1ccccc1)C(=O)N[C@@H](CC(C)C)C(=O)[C@@]1(C)CO1 | -97.1%
2 | Cc1ncc(NC(=O)c2ccc(CN3CCN(C)CC3)c(C(F)(F)F)c2)cc1Nc1nccc(-c2cccnc2)n1 | -33.9%
3 | O=C(/C=C\n1cnc(-c2cc(C(F)(F)F)cc(C(F)(F)F)c2)n1)NNc1cnccn1 | -73.9%
4 | C[C@H]1[C@@H](O)O[C@@H]2O[C@@]3(C)CC[C@H]4[C@H](C)CC[C@@H]1[C@@]24OO3 | -30.9%
5 | Cc1cc(C(=O)NOCCO)c(Nc2ccc(I)cc2F)n(C)c1=O | -83.4%
6 | CC(CN1c2ccccc2Sc2ccccc21)N(C)C (stereo not given) | -40.7%
7 | COc1c(C)c2c(c(O)c1C/C=C(\C)CCC(=O)O)C(=O)OC2 | -22.3%
8 | CCc1c(O)cc(O)c(C(=O)c2ccc(OCCN3CCOCC3)c(OC)c2)c1CC(=O)N(CCOC)CCOC | -93%
9 | CN(c1ncccc1CNc1nc(Nc2ccc3c(c2)CC(=O)N3)ncc1C(F)(F)F)S(C)(=O)=O | -83.7%
10 | CC(C)c1cc(C(C)C)c(-c2csc(N(CCN(C)C)Cc3cccnc3)n2)c(C(C)C)c1 | -24%
11 | Cc1csc(-c2nnc(Nc3ccc(Oc4ncccc4-c4ccnc(N)n4)cc3)c3ccccc23)c1 | -28.2%
12 | CCCCCCCCCCCCCCCC[N+](C)(C)C | -84.6%
13 | Cc1noc2c1-c1ccccc1C(c1ccc(Cl)cc1)=N[C@H]2CC(N)=O | -53.9%
14 | CN(C)C(=S)SC(=S)N(C)C | -30.9%
15 | COc1cccc(Nc2ncnn3ccc(CN4CC[C@@H](N)[C@H](O)C4)c23)c1 | -24%
16 | CC[C@@]1(O)C(=O)OCc2c1cc1n(c2=O)Cc2c-1nc1cc(F)c(C)c3c1c2[C@@H](N)CC3 | -91.7%
17 | Nc1ccc(-c2cccc3c(=O)cc(N4CCOCC4)oc23)cc1 | -64.9%
18 | CC(C)(C)c1cc(NC(=O)Nc2ccc(-c3cn4c(n3)sc3cc(OCCN5CCOCC5)ccc34)cc2)no1 | -46.2%
19 | Nc1ncnc2c1c(-c1cccc(OCc3ccccc3)c1)cn2C1CC(CN2CCCC2)C1 (stereo not given) | -48%
20 | COC(=O)Nc1nc2cc(C(=O)c3ccc(F)cc3)ccc2[nH]1 | -46.6%

Row | Compound | cell viability activity
21 | CC[C@@H](C(=O)[C@@H](C)[C@@H](O)[C@H](C)CCc1ccc(C)c(O)c1C(=O)O)[C@H]1O[C@](CC)([C@H]2CC[C@](O)(CC)[C@H](C)O2)C[C@@H]1C | -65.8%
22 | Cc1cnc(Nc2ccc(N3CCN(C)CC3)cc2)nc1Nc1cccc(S(=O)(=O)NC(C)(C)C)c1 | -83.9%
23 | COC(=O)C1=C(C)NC(C)=C(C(=O)OCCCN2CCC(c3ccccc3)(c3ccccc3)CC2)[C@@H]1c1cccc([N+](=O)[O-])c1 | -65.6%
24 | CCOc1cc2ncc(C#N)c(Nc3ccc(F)c(Cl)c3)c2cc1NC(=O)/C=C/CN(C)C | -77.4%
25 | CCCCNc1ncc2c(-c3ccc(CN4CCN(C)CC4)cc3)cn([C@H]3CC[C@H](O)CC3)c2n1 | -89.4%
26 | CC1(C)CC(=O)c2c(C(F)(F)F)nn(-c3ccc(C(N)=O)c(N[C@H]4CC[C@H](OC(=O)CN)CC4)c3)c2C1 | -89.4% and -91.3% and -87.7%
27 | CN(C)Cc1ccc(S(=O)(=O)n2ccc(/C=C/C(=O)NO)c2)cc1 | -72.5%
28 | CNc1ncc2cc(-c3cc(NC(=O)NCCC(C)(C)C)c(F)cc3C)c(C)nc2n1 | -69%
29 | Cc1nc(-c2cn3c(n2)-c2ccc(-c4cnn(C(C)(C)C(N)=O)c4)cc2OCC3)n(C(C)C)n1 | -53.2%
30 | O=C(Cc1ccc(-c2ccc(OCCN3CCOCC3)cc2)cn1)NCc1ccccc1 | -59.4%
31 | Nc1ccn([C@@H]2O[C@H](CO)[C@@H](O)C2(F)F)c(=O)n1 | -63.6%
32 | COc1cc(N2CCC(N)CC2)ccc1Nc1ncc(Cl)c(-c2c[nH]c3ccccc23)n1 | -95.8%
33 | CN(C)c1ccc(C(=C2C=CC(=[N+](C)C)C=C2)c2ccc(N(C)C)cc2)cc1 | -96.3%
34 | OCCCNc1cc(-c2ccnc(Nc3cccc(Cl)c3)n2)ccn1 | -86.6%
35 | CCOc1ccccc1OC(c1ccccc1)C1CNCCO1 (stereo not given) | -30.5%
36 | CC(=O)c1cnc2ccc(-c3cc(Cl)c(O)c(Cl)c3)nc2c1N[C@H]1CC[C@H](CN(C)C)CC1 | -89.2%
37 | O=C(NNc1nc2cc(F)ccc2n2cccc12)c1cnccn1 | -82.8%
38 | CCCCCC(O)c1cccc(OCc2ccc3ccccc3n2)c1 (stereo not given) | -71.3%
39 | COc1cc(OC)c(/C=C/S(=O)(=O)Cc2ccc(OC)c(OP(=O)(O)O)c2)c(OC)c1 | -26.7%
40 | CN(C)C(=O)c1cc2cnc(Nc3ccc(N4CCNCC4)cn3)nc2n1C1CCCC1 | -26%
